The values that follow come from PubChem BioAssay AID504339 (National Center for Advancing Translational Sciences (NCATS), 2011).

Structures are written as SMILES. Values joined by “and” are separate entries in the source; they are usually repeats but may differ in a detail not shown here. Equal values may be shown once. The whole screen tested about 390,000 compounds, of which about 17,000 (4.4%) were called active. Not shown: some 8% with an inconclusive outcome. Calls follow the shape of the dose curve; as a rule, active = well fitted inhibition curve with a large enough effect; inconclusive = small, poorly fitted or top-dose-only effect; inactive = no such curve, though single readings can be large or run the other way. This excerpt belongs to a sample that is enriched for actives. Some compounds were tested as several samples or in several runs, with calls that do not always agree.
% is scaled to controls: 0 for no effect and ±100 for the full control effect; potency is read from the fitted curve at half-maximal effect.

For the test, the target named is Lysine-specific demethylase 4A (Homo sapiens) (UniProt O75164). As to the kind of experiment: qHTS Assay for Inhibitors of JMJD2A-Tudor Domain. Also: nearly all actives have a fitted effect of over 50% in size. As to conditions: AlphaScreen JMJD2A-Tudor / H3K4me3 peptide binding; series mostly up to 114 µM; activity change, negative = inhibition: at the top concentration. A general note: Quantitative high-throughput screening tests each substance at several concentrations.
Chain of Lysine-specific demethylase 4A (Homo sapiens) (O75164 whole entry, looked up, the tested form may be a part): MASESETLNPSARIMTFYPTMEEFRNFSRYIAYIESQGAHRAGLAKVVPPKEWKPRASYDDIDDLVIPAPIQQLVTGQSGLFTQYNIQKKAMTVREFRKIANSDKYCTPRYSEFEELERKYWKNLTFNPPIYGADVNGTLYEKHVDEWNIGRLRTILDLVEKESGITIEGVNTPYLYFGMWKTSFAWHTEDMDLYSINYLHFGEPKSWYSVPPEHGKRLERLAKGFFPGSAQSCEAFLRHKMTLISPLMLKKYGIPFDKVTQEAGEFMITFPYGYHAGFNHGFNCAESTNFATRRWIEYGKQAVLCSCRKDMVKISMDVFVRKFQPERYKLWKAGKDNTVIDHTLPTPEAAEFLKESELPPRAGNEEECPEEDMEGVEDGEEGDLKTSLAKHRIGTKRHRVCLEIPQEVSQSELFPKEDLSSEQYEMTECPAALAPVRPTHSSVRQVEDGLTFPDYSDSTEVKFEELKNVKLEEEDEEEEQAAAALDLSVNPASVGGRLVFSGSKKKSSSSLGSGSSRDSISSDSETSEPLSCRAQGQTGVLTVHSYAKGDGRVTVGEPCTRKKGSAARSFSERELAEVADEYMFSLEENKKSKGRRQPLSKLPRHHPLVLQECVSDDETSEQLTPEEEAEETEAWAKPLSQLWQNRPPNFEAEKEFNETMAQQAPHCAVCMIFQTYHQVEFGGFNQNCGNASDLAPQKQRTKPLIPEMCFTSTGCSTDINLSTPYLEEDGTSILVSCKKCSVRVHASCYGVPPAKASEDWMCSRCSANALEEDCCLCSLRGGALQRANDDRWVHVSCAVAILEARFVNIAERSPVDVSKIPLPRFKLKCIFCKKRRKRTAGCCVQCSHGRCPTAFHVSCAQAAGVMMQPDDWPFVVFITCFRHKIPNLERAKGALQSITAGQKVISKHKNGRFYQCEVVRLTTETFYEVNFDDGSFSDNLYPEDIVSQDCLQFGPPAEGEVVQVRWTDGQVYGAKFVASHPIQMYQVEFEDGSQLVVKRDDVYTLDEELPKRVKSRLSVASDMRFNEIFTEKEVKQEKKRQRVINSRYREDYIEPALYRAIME
`COc1ccc(N2CCN(C(=O)CNC(=O)c3ccc(Br)o3)CC2)cc1`: the “activity change, negative = inhibition” value is -12.5% (inactive).
For the compound `CCn1c(SCC(=O)NC2CCCC2)nnc1-c1ccoc1C`, the “activity change, negative = inhibition” value was -11% (inactive).
Regarding `CCCCC(CC)CNCc1cccn1CCN1CCOCC1` (stereo unspecified), the Potency is 28.2 µM (active).
For the compound `CC(C)CC(=O)N1CCN(Cc2ccccc2Br)CC1`, the Potency is 17.8 µM (active).
Regarding `Cc1nnc(SCC(=O)NCc2ccccc2Cl)c2nn(-c3ccccc3)c(C)c12`, the “activity change, negative = inhibition” value is -5.86% (inactive).
The same measure, in the same setting: with `Cn1nnnc1SCCCNCc1ccc(Cl)cc1` the figure was 5.96% (inactive).
As for `Cc1ccccc1CSc1nnc(-c2ccccn2)n1N`, the Potency is 31.6 µM (active).
Take `CCOc1ccc(CN2CCN(CCCc3ccccc3)C(CCO)C2)cc1` (stereo unspecified): the “activity change, negative = inhibition” value was -24.3% (inactive).
Same read-out and setting: with `CN(Cc1cccc2ncccc12)C(=O)CC1C(=O)NCCN1Cc1ccc(F)cc1` (stereo unspecified) the figure was -4.9% (inactive).
For the compound `CC(C)OC(=O)c1ccc(NCc2cc(O)ccc2O)cc1Cl`, the Potency was 10 µM (active).
Turning to `COC(=O)c1ccc(C(NC(=O)OCc2ccccc2)/C(C)=C/[C@@H](C)C(=O)NCc2ccc(OC)c(OC)c2)cc1` (stereo partly specified), the “activity change, negative = inhibition” value was -17.3% (inactive).
Consider `Cn1c(=O)n(C)c2cc(C(=O)Nc3ccc(Br)cc3)ccc21`, for which the “activity change, negative = inhibition” value is -1.39% (inactive).
Still for that read-out and setting: the figure for `COc1ccc(-c2nn3c(-c4ccc(OC)cc4)nnc3c3ccccc23)cc1` is 5.15% (inactive); for `CCOC(=O)C1CCCN(C(=O)c2ccc(-n3ccc4ccccc43)s2)C1` (stereo unspecified) it is 45.1% (inactive); for `Cc1ccc(-c2onc(C)c2C)cc1S(=O)(=O)Nc1ccccn1` it is -2.92% (inactive).
With `CCC(C)NCCOCCOc1ccc(Br)cc1C` (stereo unspecified), the Potency was 28.2 µM (active).
Still for that read-out and setting: with `COC(=O)c1ccc(NC(=O)C23CC4CC(C2)CC(n2cnc(Cl)n2)(C4)C3)cc1` the figure was 56.2 µM (active).
`CCn1c(C)nc2c1C(=O)c1ccccc1C2=O`: the “activity change, negative = inhibition” value is -13.7% (inactive).
In the case of `CN(C)Cc1cn(-c2ccccc2)nc1-c1ccccc1`, the “activity change, negative = inhibition” value is -7.09% (inactive).
On the same count and under the same terms, the figure for `COc1cc(C2c3c(oc4ccccc4c3=O)C(=O)N2c2nc(C)c(C)s2)ccc1O` (stereo unspecified) is -16.2% (inactive); for `Cc1ccc2nc(COc3ccccc3NC(=O)Nc3ccc(F)c(Cl)c3)cc(=O)n2c1` it is -14.3% (inactive); for `O=C(NCC(c1ccc2c(c1)OCO2)N1CCN(c2ccccc2)CC1)C(=O)Nc1ccccc1F` (stereo unspecified) it is -30% (inactive).
The same measure, in the same setting: the figure for `COc1ccc(C2Nc3ccccc3C(=O)N2Cc2ccccc2)cc1Cn1nnc2ccccc21` (stereo unspecified) is -11.9% (inactive).
Take `CCOC(=O)C1CCCN(C(=O)c2ccc3c(c2)sc2nc(-c4ccc(CC)cc4)cn23)C1` (stereo unspecified): the “activity change, negative = inhibition” value was -4.28% (inactive).
Regarding `COc1cc(CNCc2ccc(OC)c3ccccc23)cc(OC)c1OC`, the Potency was 25.1 µM (active).
`Cc1ccc(S(=O)(=O)NCCC(c2ccccc2)c2ccccc2)cc1C(=O)O`: the Potency is 79.4 µM (active).
As to `COc1ccc(CCNC(=O)COC(=O)c2ccc[nH]c2=O)cc1`, the Potency was 31.6 µM (active).
As for `Cc1ccc(Nc2cc(C)nc3c(C)ccc([N+](=O)[O-])c23)cc1`, the Potency is 35.5 µM (active).
For `Cc1cc(N2C(=O)C(=O)/C(=C(/O)c3ccccc3)C2c2cccc(Br)c2)no1` (stereo unspecified), the “activity change, negative = inhibition” value was -28.3% (inactive).
On the same count and under the same terms, the figure for `Cc1ccc(N2CCN(C(=O)c3cccs3)CC2)c(C)c1` is -3.42% (inactive); for `Cc1ccc2sc(N(Cc3cccnc3)C(=O)C3COc4ccccc4O3)nc2c1C` (stereo unspecified) it is -15.6% (inactive).
As for `CCOC(=O)c1c(C)oc2nc(C)nc(N3CCN(c4ccc(OC)cc4)CC3)c12`, the Potency was 39.8 µM (active).
With `COc1cc(OC)cc(C(=O)NCCCn2ccnc2)c1`, the “activity change, negative = inhibition” value is -4.79% (inactive).
The same measure, in the same setting: with `O=C(COc1ccc(Cl)cc1)Nc1ccccc1OCc1cc(=O)n2ccccc2n1` the figure was -2.6% (inactive).
The same measure, in the same setting: the figure for `Cc1nn(CC(=O)N2CCN(c3cccc(C(F)(F)F)c3)CC2)c(=O)c2cc3sccc3n12` is -5.45% (inactive).
Still for that read-out and setting: with `CCC1CCCCN1C(=O)Cn1c(=O)n(CCCCCC(=O)NCc2ccccc2)c(=O)c2sccc21` (stereo unspecified) the figure was -13% (inactive).
For `O=C(Nc1nnc(C2=COCCO2)o1)c1ccc([N+](=O)[O-])s1`, the Potency is 56.2 µM (active).
With `COc1ccc(NC(=S)NCC2CCN(c3ccc(OC)cc3)C2)cc1` (stereo unspecified), the Potency is 35.5 µM (active).
Turning to `COn1c(=O)c(=O)n(OC)c2ccccc21`, the “activity change, negative = inhibition” value is -17.5% (inactive).
Still for that read-out and setting: with `Cc1c(C(=O)NCc2ccccc2Br)oc2ccc3c(c12)C(=O)CC(C)(C)O3` the figure was -20.7% (inactive); with `COc1cccc(C(=O)Nc2ccc(-c3cc(C(F)(F)F)nn3-c3ccccc3)cc2)c1`, 0% (inactive); with `O=C1COc2ccc(S(=O)(=O)Nc3ccc(OC(F)(F)F)cc3)cc2N1`, -9.36% (inactive).
Turning to `CCCn1c(C)cc(-c2csc(NC(=O)CCc3nc4ccccc4c(=O)[nH]3)n2)c1C`, the “activity change, negative = inhibition” value was -14.5% (inactive).
On the same count and under the same terms, the figure for `CC(C)n1c(-c2cccs2)nc2ccccc21` is -9.38% (inactive).
As for `Cc1cccc(C(=O)N2c3nc(-c4ccco4)nn3C3(CCCCC3)[C@@H]3CCCC[C@@H]32)c1`, the “activity change, negative = inhibition” value is -31.8% (inactive).
Same read-out and setting: the figure for `O=C(Cn1cc(SCc2cccc(Cl)c2)c2ccccc21)N1CCCCC1` is 8.06% (inactive); for `O=C(CSc1nccn1-c1cccc(F)c1)NC1CCCC1` it is -3.47% (inactive); for `Cc1ccc(N2CC(NC(=O)Cc3cccs3)CC2=O)cc1` (stereo unspecified) it is -0.325% (inactive).
The same measure, in the same setting: with `Cc1cc(F)ccc1S(=O)(=O)N1CCCOC1CNC(=O)C(=O)NCCC1=CCCCC1` (stereo unspecified) the figure was -9.67% (inactive); with `COc1ccc(S(=O)(=O)NCC(c2ccc(C)cc2)N2CCN(C)CC2)cc1OC` (stereo unspecified), -5.52% (inactive).
On to `Cc1ccc(C(=O)N2CCc3cc(CNC(=O)c4ccc(Br)cc4)ccc32)cc1`, for which the “activity change, negative = inhibition” value was -21% (inactive).
Take `CO/N=C(\C(=O)N[C@@H]1C(=O)N2C(C(=O)O)=C(COC(C)=O)CS[C@H]12)c1csc(N)n1` (stereo in doubt): the Potency result was “inactive and 79.4 µM (active) and 56.2 µM (active)”.
As to `CCc1ccc(NC2Nc3cc(C)nn3S2)cc1` (stereo unspecified), the Potency is 22.4 µM (active).
In the case of `Cc1cccc(N2CCN(C(c3ccccc3)c3nnnn3CC3CCCO3)CC2)c1C` (stereo unspecified), the activity change, negative = inhibition is -8.9% [at 11.4 µM] (inactive).
With `CN1CCOc2cc(S(=O)(=O)N3CCN(S(=O)(=O)c4c(F)cccc4F)CC3)cnc21`, the “activity change, negative = inhibition” value is -4.11% (inactive).
On to `CCOC(=O)COc1cc(OCC(=O)OCC)c2c(=O)cc(-c3ccccc3)oc2c1`, for which the “activity change, negative = inhibition” value is 1.3% (inactive).
For the compound `CC(OC(=O)CN1C(=O)COc2ccccc21)C(=O)NCc1ccc(F)cc1` (stereo unspecified), the “activity change, negative = inhibition” value was -2.76% (inactive).
The same measure, in the same setting: with `CCOC(=O)c1c(S(=O)(=O)N2CCCC(C(=O)NCc3ccc(F)cc3)C2)c(C)n(CC)c1C` (stereo unspecified) the figure was -34.3% (inactive).
On to `Cc1nn2c(=O)cc(COC(=O)c3cccc(NC(=O)COc4ccccc4Cl)c3)nc2s1`, for which the “activity change, negative = inhibition” value was -21.9% (inactive).
On to `CCn1c(SCC(=O)Nc2nccs2)nnc1-c1ccncc1`, for which the “activity change, negative = inhibition” value is -7.95% (inactive).
Same read-out and setting: with `CCn1c(SCC(=O)Nc2ccc3c(c2)OCCO3)nnc1-c1ccncc1` the figure was -9.15% (inactive).
